We go through 39 compounds from PubChem BioAssay (EPA / NIEHS).

Structures are written as SMILES. Where “and” joins values, the source holds several entries; their conditions need not be identical. Equal entries are not always repeated. Some structures have more than one record in an assay (separate samples or runs), and their calls can disagree. Calls of active or inactive are those of the source. How the source made its calls: active means hit-call score of the fitted dose curve at least 0.9, where 1 is the maximum; inactive means score below 0.9.

Sequence of Signal transducer and activator of transcription 3 (Homo sapiens) (P40763 whole entry, looked up): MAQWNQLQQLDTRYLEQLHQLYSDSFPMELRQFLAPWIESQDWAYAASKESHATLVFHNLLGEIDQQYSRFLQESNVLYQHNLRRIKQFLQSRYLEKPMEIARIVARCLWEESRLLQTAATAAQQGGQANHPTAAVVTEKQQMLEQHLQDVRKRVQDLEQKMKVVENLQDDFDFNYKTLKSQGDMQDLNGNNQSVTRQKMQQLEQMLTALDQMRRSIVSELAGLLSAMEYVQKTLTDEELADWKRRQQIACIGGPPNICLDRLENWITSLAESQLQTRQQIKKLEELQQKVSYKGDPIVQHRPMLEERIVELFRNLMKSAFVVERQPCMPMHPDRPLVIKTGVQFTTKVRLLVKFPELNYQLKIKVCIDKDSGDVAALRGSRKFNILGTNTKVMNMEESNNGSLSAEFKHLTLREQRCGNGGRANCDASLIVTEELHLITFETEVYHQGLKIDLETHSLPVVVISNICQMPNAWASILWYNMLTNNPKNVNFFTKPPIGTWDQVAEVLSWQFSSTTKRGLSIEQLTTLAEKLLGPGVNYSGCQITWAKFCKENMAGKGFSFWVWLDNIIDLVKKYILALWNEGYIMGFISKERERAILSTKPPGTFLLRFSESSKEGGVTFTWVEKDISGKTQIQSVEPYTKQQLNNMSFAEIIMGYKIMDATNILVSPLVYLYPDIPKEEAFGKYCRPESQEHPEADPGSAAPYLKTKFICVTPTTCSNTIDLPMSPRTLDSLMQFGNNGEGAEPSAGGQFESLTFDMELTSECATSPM

This test addresses Signal transducer and activator of transcription 3 (Homo sapiens) (UniProt P40763). Kind of test: ATG_STAT3_CIS: Attagene CIS-FACTORIAL HepG2 Assay for human Signal Transducer and Activator of Transcription 3 (STAT3) (AID 2282963). To be noted: HepG2, Attagene cis-factorial STAT3 reporter transcription; actives raise or lower the signal. As to the method: ATG_CIS is a cell-based, multiplexed-readout assay that uses HepG2, a human liver cell line, with measurements taken at 24 hours after chemical dosing in a 24-well plate.ATG_STAT3_CIS is one of 52 assay component(s) measured or calculated from the ATG_CIS assay. It is designed to make measurements of mRNA induction, a form of inducible reporter, as detected with fluorescence intensity signals by Reverse transcription polymerase chain reaction (RT-PCR) and Capillary electrophoresis technology.Data from the assay component ATG_STAT3_CIS was analyzed into 1 assay endpoint. This assay endpoint, ATG_STAT3_CIS, was analyzed with bidirectional fitting relative to DMSO as the negative control and baseline of activity. Using a type of inducible reporter, measures of mRNA for gain or loss-of-signal activity can be used to understand the reporter gene at the transcription factor-level as they relate to the gene STAT3. Furthermore, this assay endpoint can be referred to as a primary readout, because this assay has produced multiple assay endpoints where this one serves a reporter gene function. To generalize the intended target to other relatable targets, this assay endpoint is annotated to the dna binding intended target family, where the subfamily is stat protein.
Human liver HepG2 cells are transiently transfected with multiple reporter transcription units (MRTUs) in 6-well plates using FuGene 6 reagent (Roche; 3 ml FuGene/1 mg DNA). The MRTU constructs are regulated by a cis-regulating element (promoter). […] A major difference between the CIS and TRANS system is that in CIS activities of endogenous TFs are measured, whereas the TRANS assay evaluates changes in activities of exogenous, chimeric NR-Gal4 proteins. […] At the end of 24 hour incubation, total RNA was isolated using TriZol reagent (Invitrogen). The isolated RNA is then reverse-transcribed using oligo(dT) primer and Mo-MLV reverse transcriptase (Invitrogen) with DNAse I (Ambion) treatment for 30 min. The one-tenth of the produced cDNA was amplified by PCR using Taq DNA polymerase (Invitrogen) and two reporter sequence-specific primers. The PCR products were fluorescently labeled by primer extension with 6-arboxyfluorescein (6-FAM) 5'-labeled reporter sequence-specific primer (2 min at 95 C, 20 s at 68 C and 10 min at 72 C) and these products were digested with 5U of HpaI (New England Biolabs) for 2h at 37 C. The fragments were purified using Qiaquick PCR columns (Qiagen), analyzed on an ABI 3130xL genetic analyzer (Applied Biosystems) with peak positions identified by using a set of X-rhodamine (ROX)-labeled MapMarker1000 molecular weight standards (BioVentures). The raw capillary electrophoresis data was processed using Attagraph software (Attagene).
On to `CC=CC(=O)C1=C(C)C=CCC1(C)C`, for which the outcome was inactive.

With `COc1cc(OC)c2ccc(=O)oc2c1`, the call was inactive.

For `CCC(CC)CO`, the compound was called inactive.

As for `CC1=CC[C@@H]2C[C@H]1C2(C)C`, the outcome was inactive.

`C=CC(C)CCCC(C)(C)O` (stereo not given): the result was inactive.

For the compound `Cc1cccc(C)c1`, the call was inactive.

As to `[Cl][Dy]([Cl])[Cl]`, the compound was classed as inactive.

Consider `O=C1CCCCCCCCCCCC(=O)OCCO1`, for which the call was inactive.

As to `OC[C@@H](O)[C@H](O)[C@@H](O)[C@@H](O)CO`, the outcome was inactive.

In the case of `C=C(C)C(N)=O`, the compound was classed as inactive.

As to `O=[N+]([O-])c1cc(N(CCO)CCO)ccc1NCCO`, the result was inactive.

On to `c1ccc(Cc2ccccc2)cc1`, for which the compound was classed as inactive.

With `CC(=O)CC(C)(C)C1CCCCC1`, the compound was called inactive.

Turning to `CCCCOCCOCCO`, the result was inactive.

For the compound `C=C(C)C(=O)OCCN(C)C`, the result was inactive.

In the case of `O=C1OCc2ccccc21`, the result was inactive.

For `CC(=O)Nc1cc(S(=O)(=O)O)cc2cc(S(=O)(=O)O)c(N=Nc3ccccc3)c(O)c12`, the result was inactive.

On to `CC(C)COC(=O)c1ccccc1`, for which the compound was classed as inactive.

In the case of `C1CCCNCC1`, the compound was classed as inactive.

As to `N#CCCNCCC#N`, the outcome was inactive.

For `C#C[C@]1(O)CC[C@H]2[C@@H]3CCc4cc(O)ccc4[C@H]3CC[C@@]21C`, the result was inactive; the AC50 was 68 µM (active) and 155 µM (active).

On to `COC(=O)c1ccc(C(=O)OC)cc1`, for which the call was inactive.

Turning to `CCC(C)(C)C1CCC(OC)CC1` (stereo not given), the call was inactive.

As to `CCCCCCC(O)CCOC(C)=O` (stereo not given), the compound was classed as inactive.

As to `CCCCCCCOC(C)=O`, the compound was classed as inactive.

As for `O=C(c1ccc(OCCN2CCCCC2)cc1)c1c(-c2ccc(O)cc2)sc2cc(O)ccc12`, the outcome was inactive.

On to `CC(C)(O)C(=O)c1ccc(OCCO)cc1`, for which the result was inactive.

As for `O=C(O)c1ccco1`, the compound was classed as inactive.

For the compound `O=c1cc[nH]cc1`, the result was inactive.

In the case of `CCCC[N+](C)(CCCC)CCCC`, the result was inactive.

Consider `CCCc1ccc(O)cc1`, for which the result was inactive.

Consider `CCOc1ccc(NC(C)=O)cc1`, for which the outcome was inactive.

Regarding `CC(C)OB(OC(C)C)OC(C)C`, the outcome was inactive.

On to `CC12CCC(C1)C(C)(C)C2O` (stereo not given), for which the outcome was inactive.

On to `CCCOC(=O)CC`, for which the outcome was inactive.

Take `CC(=O)C1C(=O)C=C(C)OC1=O` (stereo not given): the compound was called inactive.

In the case of `O=C(O)c1cc2ccccc2cc1O`, the compound was called inactive.

As for `O=C(O)c1cccc(Cl)n1`, the outcome was inactive.

Turning to `CCCc1ccc(N)cc1`, the call was inactive.

Usually AC50 stands for the concentration at which the activity in the assay is half-maximal.
